Source: PubChem (The Scripps Research Institute Molecular Screening Center)
GSTO1 inh: inhibitors of recombinant GSTO1, primary screen, counter-screen for RBBP9 inhibitor project, biochemical, fluorescence polarization | activity-based probe fluorescence polarization | inhibition, % at 5.96 µM | 1.1% of 300,000 active | AID 1974, 2009;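 active means inhibition above the campaign mean inhibition plus 3 SD, cut at about 35% in these data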;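 further: 0% = GSTO1-1 with DMSO and 100% = wells lacking GSTO1-1 enzyme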
Fam108B inh: mouse Fam108B serine hydrolase inhibitors, primary screen, counter-screen for RBBP9 inhibitor project, biochemical, fluorescence polarization. recombinant Fam108B, FP-Rh probe fluorescence polarization. 0.33% of 300,000 active. inhibition, % at 9.51 µM;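 active means inhibition above the screen mean inhibition plus 3 SD, computed separately per campaign, cut at about 18% in these data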;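 further: inhibitors lower polarization as less probe binds the enzyme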
PAD4 inh: human PAD4 inhibitors, primary screen, biochemical, fluorescence polarization, 1536-well format; inhibition, % at 6.36 µM; AID 485272, 2010; recombinant PAD4, RCA probe fluorescence polarization; 0.41% of 330,000 active;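 active means percent inhibition above a cutoff equal to the mean of all tested compounds plus 3 SD, cut at about 15% in these data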;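 further: 0% = PAD4 with RCA probe and DMSO and 100% = probe without PAD4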
Target sequence (Q9UM07 whole entry, looked up): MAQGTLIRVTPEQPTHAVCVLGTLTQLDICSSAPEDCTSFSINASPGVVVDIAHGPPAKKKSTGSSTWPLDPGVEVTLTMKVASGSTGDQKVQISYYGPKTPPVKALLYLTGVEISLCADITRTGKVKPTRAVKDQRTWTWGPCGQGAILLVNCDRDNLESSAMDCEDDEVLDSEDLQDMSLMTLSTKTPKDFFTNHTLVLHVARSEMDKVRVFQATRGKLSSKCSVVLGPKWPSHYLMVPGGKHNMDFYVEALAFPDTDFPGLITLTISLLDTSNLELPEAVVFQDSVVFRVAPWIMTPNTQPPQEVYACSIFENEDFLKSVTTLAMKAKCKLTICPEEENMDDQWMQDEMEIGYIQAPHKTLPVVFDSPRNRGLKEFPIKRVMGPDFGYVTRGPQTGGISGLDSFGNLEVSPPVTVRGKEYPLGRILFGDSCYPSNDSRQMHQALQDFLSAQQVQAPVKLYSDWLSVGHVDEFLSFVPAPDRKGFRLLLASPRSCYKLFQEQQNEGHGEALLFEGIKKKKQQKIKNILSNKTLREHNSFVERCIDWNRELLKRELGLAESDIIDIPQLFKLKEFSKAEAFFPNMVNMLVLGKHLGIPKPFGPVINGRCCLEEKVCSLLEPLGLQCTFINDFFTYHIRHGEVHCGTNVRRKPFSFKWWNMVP
LYPLA2 inh: LYPLA2 inhibitors, primary screen, counter-screen for PME1 inhibitor project, biochemical, fluorescence polarization, FP-Rh probe ABPP | 0.38% of 320,000 active | recombinant LYPLA2 | inhibition, % at 5.9 µM;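 active means inhibition above the screen-wide mean plus 3 SD, limit set per campaign, cut at about 26% in these data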;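 further: 0% = LYPLA2 with DMSO and 100% = wells lacking LYPLA2 enzyme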
PME-1 inh: PME-1 inhibitors via competitive probe labeling, primary screen, biochemical, fluorescence polarization, FP-Rh probe, HTS; Protein phosphatase methylesterase 1 (Homo sapiens), Q9Y570; recombinant PME-1; inhibition, % at 5.9 µM; 0.53% of 320,000 active; AID 2130, 2009;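 active means inhibition above the campaign mean of all compounds plus 3 SD, cut at about 26% in these data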;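 further: competitive labeling of PME-1 active site by serine hydrolase directed probe; 0% = PME-1 with DMSO and 100% = wells lacking PME-1 enzyme; inhibitors block probe labeling so polarization falls and inhibition rises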
LYPLA1 counter: LYPLA1 inhibitors, primary screen, counter-screen for PME1 inhibitor project, biochemical, fluorescence polarization, FP-Rh probe ABPP; recombinant LYPLA1; inhibition, % at 5.9 µM; 0.16% of 320,000 active;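 active means inhibition above the mean of all tested compounds plus 3 SD, set per campaign, cut at about 14% in these data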;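 further: inhibitors block serine hydrolase probe labeling of LYPLA1 so polarization falls; 0% = enzyme with DMSO and 100% = wells lacking LYPLA1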
GSTO1 inh conf: GSTO1 inhibitor hit confirmation, counter-screen for RBBP9 inhibitor project, biochemical, fluorescence polarization, triplicate; AID 2176, 2009; inhibition, % at 5.96 µM; shares compounds with GSTO1 inh; 54% of 2,400 active; recombinant GSTO1, probe fluorescence polarization;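 active means inhibition above the primary screen's cutoff, its mean inhibition plus 3 SD, cut at about 35% in these data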;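 further: loss of polarization as inhibitors block binding of rhodamine sulfonate ester activity probe; 0% = GSTO1 with DMSO and 100% = wells lacking GSTO1 enzyme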
GSTO1 recomb ABPP: inhibitors of purified human GSTO1, late-stage follow-up, biochemical, gel ABPP, SE-Rh probe, percent inhibition; shares compounds with GSTO1 inh; recombinant GSTO1, gel ABPP SE-Rh probe fluorescence; inhibition, % at 1 µM; 30% of 130 active;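 active means inhibition of the enzyme GSTO1 above about 75%, limit read from the data; inactive means inhibition below that limit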
Starred values were filed as active, the others as inactive. An excerpt weighted towards active compounds, which were near 1.8% of everything screened.

`CC(CCc1ccccc1)NC(=O)CN1CCN(c2ccc(O)cc2)CC1` (stereo unspecified) gave GSTO1 inh 38*, Fam108B inh -1, PAD4 inh -3, LYPLA2 inh 8, PME-1 inh 9, LYPLA1 counter 1 and GSTO1 inh conf 8.
Cc1[nH]n(-c2ccccc2)c(=O)c1C(C[N+](=O)[O-])c1ccc(Br)cc1 (stereo unspecified) was read as GSTO1 inh 45*, Fam108B inh 3, PAD4 inh -1, LYPLA2 inh 4, PME-1 inh 1, LYPLA1 counter 3 and GSTO1 inh conf 13.
`O=S(=O)(c1ccccc1)N1CCN(C/C=C/c2ccccc2)CC1` gave GSTO1 inh 0, Fam108B inh -2, PAD4 inh -4, LYPLA2 inh 1, PME-1 inh 4 and LYPLA1 counter 1.
`O/C=c1\ccc2cccc3nc(C(F)(F)F)nc1c23` gave GSTO1 inh 64*, Fam108B inh 4, PAD4 inh -15, LYPLA2 inh -15, PME-1 inh 0, LYPLA1 counter -2 and GSTO1 inh conf 76*.
Screening O=C1C(=O)N(CCS(=O)(=O)c2ccccc2)c2ccc(Cl)cc21 returned GSTO1 inh 43*, Fam108B inh 4, PAD4 inh 4, LYPLA2 inh 7, PME-1 inh 4, LYPLA1 counter 1 and GSTO1 inh conf 6.
CCN(Cc1ccc(O)cc1)CC1CCCN(CCc2cccc(F)c2)C1 (stereo unspecified) was read as GSTO1 inh 27, Fam108B inh 6, PAD4 inh -2, LYPLA2 inh -3, PME-1 inh -2 and LYPLA1 counter 1.
For COC(CN(C(=O)CCl)C(C(=O)NC1CCCCC1)c1ccc(C)cc1)OC (stereo unspecified) the results were GSTO1 inh 93*, Fam108B inh 3, PAD4 inh 2, LYPLA2 inh 3, PME-1 inh 1, LYPLA1 counter 1, GSTO1 inh conf 91* and GSTO1 recomb ABPP 61.
For CC(C)CCn1c(=O)c2ccccc2n2c(CCl)nnc12 the results were GSTO1 inh 81*, Fam108B inh -2, PAD4 inh -2, LYPLA2 inh 3, PME-1 inh 1, LYPLA1 counter 1, GSTO1 inh conf 95* and GSTO1 recomb ABPP 81*.
Screening NC(=O)c1ccc(NC(=O)COC(=O)CCCN2C(=O)c3cccc4cccc(c34)C2=O)cc1 returned GSTO1 inh -1, Fam108B inh 2, PAD4 inh -2, LYPLA2 inh 2, PME-1 inh 1 and LYPLA1 counter 0.
Screening O=C(N/N=C/c1c[nH]c2ccccc12)c1ccc(O)c(O)c1 returned GSTO1 inh 40*, Fam108B inh -3, PAD4 inh 0, LYPLA2 inh -5, PME-1 inh 10, LYPLA1 counter -4 and GSTO1 inh conf 11.
`Cc1cc([N+](=O)[O-])cnc1N1CCOCC1` gave GSTO1 inh 4, Fam108B inh -3, PAD4 inh 1, LYPLA2 inh 0, PME-1 inh 5 and LYPLA1 counter 0.
COc1ccc(N2CCN(c3ccc(NC(=O)/C=C\C(=O)O)cc3)CC2)cc1 was read as GSTO1 inh 74*, Fam108B inh 5, PAD4 inh 30*, LYPLA2 inh 6, PME-1 inh 2, LYPLA1 counter 1 and GSTO1 inh conf 3.
COc1ccc(-c2cc(C(=O)Nc3c(C)nn(Cc4ccccc4)c3C)no2)cc1 was read as GSTO1 inh 3, Fam108B inh -3, PAD4 inh 3, LYPLA2 inh 7, PME-1 inh -2 and LYPLA1 counter 0.
For Cn1c(C(O)C(O)c2ccccc2)nc2ccccc21 (stereo unspecified) the results were GSTO1 inh -1, Fam108B inh 2, PAD4 inh -2, LYPLA2 inh 4, PME-1 inh 3 and LYPLA1 counter 4.
Oc1cccc(/C=N/NC(=S)Nc2cccnc2)c1O was read as GSTO1 inh 79*, Fam108B inh 9, PAD4 inh 0, LYPLA2 inh -2, PME-1 inh 5, LYPLA1 counter -5 and GSTO1 inh conf 27.
`O=C(/C=C/c1cccs1)Nc1nc(-c2ccccc2)cs1` gave GSTO1 inh -11, Fam108B inh -16, PAD4 inh -2, LYPLA2 inh -32, PME-1 inh -34 and LYPLA1 counter -22.
Screening C=CCOc1ccc(CNC(C)(C)CO)cc1OCC returned GSTO1 inh -2, Fam108B inh -5, PAD4 inh -3, LYPLA2 inh -3, PME-1 inh 0 and LYPLA1 counter -5.
For O=C1/C(=N\S(=O)(=O)c2cccs2)C([n+]2ccccc2)=C([O-])c2ccccc21 the results were GSTO1 inh 92*, Fam108B inh 9, PAD4 inh 12, LYPLA2 inh 3, PME-1 inh -2, LYPLA1 counter -3 and GSTO1 inh conf 86*.
For Cc1cc(C)n(/N=C\c2c(O)ccc3ccccc23)c(=O)c1C(N)=O the results were GSTO1 inh 43*, Fam108B inh -2, PAD4 inh -9, LYPLA2 inh 10, PME-1 inh -4, LYPLA1 counter 0 and GSTO1 inh conf 6.
`O=C(NNc1nc2c(F)cccc2s1)c1ccc(F)cc1` gave GSTO1 inh 7, Fam108B inh 4, PAD4 inh -4, LYPLA2 inh 8, PME-1 inh -7 and LYPLA1 counter 0.
Screening CN1c2ccccc2C(C)(C)C12CC(CCl)=NO2 (stereo unspecified) returned GSTO1 inh 46*, Fam108B inh 1, PAD4 inh -11, LYPLA2 inh -21, PME-1 inh -1, LYPLA1 counter -4, GSTO1 inh conf 96* and GSTO1 recomb ABPP 64.
`NC(=O)C1CCN(C(=O)C(Cc2ccccc2)NC(=O)c2ccccc2)CC1` (stereo unspecified) gave PAD4 inh -3, LYPLA2 inh -2, PME-1 inh -1 and LYPLA1 counter 1.
For Cc1ccc(S(=O)(=O)N[C@@H](Cc2ccccc2)C(=O)CCl)cc1 the results were GSTO1 inh 45*, Fam108B inh -6, PAD4 inh 8, LYPLA2 inh 6, PME-1 inh 4, LYPLA1 counter -1 and GSTO1 inh conf 55*.
